We go through seven molecules from PubChem BioAssay.

Assay [1] has as its system Human papillomavirus type 1a protein E7 (residues 44-93). The experiment in a line: HPV1a E7 fragment binders on microarrays, primary screen, biochemical, small-molecule microarray, residues 44-93, 635 nm fluorescence (AID 1108).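 Further: E7 fragment applied at 1 µg/mL in TBST for 1 h at 4 C; score combines spot fluorescence with its signal to noise ratio.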 The conditions noted are these: small-molecule microarray binding, fluorescence 635 nm; higher = more signal.
Assay [2] in a line: modulators of HCV replicon luciferase signal, primary screen, HCV replication inhibitor project, Huh7 cells, luciferase reporter (AID 1109).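 Further: huh7 hepatoma cells harbouring a luciferase neomycin HCV replicon reporter; luciferase luminescence as measure of HCV replicon replication; test concentration not given here.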 Particulars: 48 h, higher = more signal.
Assay [3] concerns the target Left-right determination factor 2 (Homo sapiens) (UniProt O00292). The experiment in a line: LEFTY2 binders on small-molecule microarrays, primary screen, biochemical, small-molecule microarray, 635 nm fluorescence scan (AID 1110). Particulars: LEFTY2 binding, higher = more signal.
The target of assay [4] is Calmodulin-1 (Homo sapiens) (UniProt P0DP23). The experiment in a line: CALM1 binders on microarrays, EGTA buffer, profiling panel, biochemical, small-molecule microarray, Cy5-labelled CALM1 (AID 1111).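 Further: labelled calmodulin applied in Tris saline Tween buffer holding calcium plus EGTA and DTT.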 The conditions noted are these: Cy5-CALM1 binding fluorescence, higher = more signal.
Assay [5] has the same target. The experiment in a line: calcium-bound CALM1 binders on microarrays, profiling panel, artefact control for SMM control-protein annotation, biochemical, small-molecule microarray, Cy5-labelled CALM1, plus calcium (AID 1112).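 Further: score merges spot fluorescence with signal to noise from triplicate slides.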 The conditions noted are these: Cy5-CALM1 binding fluorescence, higher = more signal.
Assay [6] can be described thus: small-molecule microarray binders of probe aWnt5a, primary screen, biochemical, biotinylated probe, 635/667 nm fluorescence (AID 1113).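 Further: score merges 667 nm fluorescence intensity with signal-to-noise per printed feature.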 The conditions noted are these: higher = more signal.
Assay [7] is described as follows: small-molecule microarray binders of probe aShh, primary screen, biochemical, biotinylated probe, 635/667 nm fluorescence (AID 1114).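 Further: probe is biotin-labelled aShh protein from a stem cell growth factor screen; measures binding of labelled protein to compounds printed on the slide; score merges feature fluorescence at 667 nm with signal-to-noise.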 Particulars: higher = more signal.
Assay [8] can be described thus: small-molecule microarray binders of probe aNog, primary screen, biochemical, biotinylated probe, 635/667 nm fluorescence (AID 1115).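 Further: probe is biotinylated aNog protein used at 0.15 µg/mL for 1 h at 4 C; z-score combines 667 nm fluorescence of each spot with its signal to noise.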 Particulars: higher = more signal.
Assay [9] concerns the target Torsin-1A-interacting protein 1 (Homo sapiens) (UniProt Q5JTV8). The experiment in a line: LAP1 binders from COS7 cell lysate, primary screen, small-molecule microarray, 635/667 nm fluorescence (AID 1116). The conditions noted are these: COS7-hLAP1 lysate binding, 635 nm fluorescence, higher = more signal.
For assay [10], the target named is Alpha-bungarotoxin (Bungarus multicinctus) (UniProt P60615). The experiment in a line: alpha-bungarotoxin binders on microarray, profiling panel, artefact control for SMM control protein annotation, biochemical, small-molecule microarray, Alexa647 label, 635/667 nm fluorescence (AID 1117). The conditions noted are these: alpha-BTX-A647 binding fluorescence, higher = more signal.
Alpha-bungarotoxin (Bungarus multicinctus), sequence (P60615 whole entry, looked up): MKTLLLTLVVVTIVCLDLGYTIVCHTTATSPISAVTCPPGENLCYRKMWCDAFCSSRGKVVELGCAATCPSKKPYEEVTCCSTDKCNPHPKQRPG

Torsin-1A-interacting protein 1 (Homo sapiens), sequence (Q5JTV8 whole entry, looked up): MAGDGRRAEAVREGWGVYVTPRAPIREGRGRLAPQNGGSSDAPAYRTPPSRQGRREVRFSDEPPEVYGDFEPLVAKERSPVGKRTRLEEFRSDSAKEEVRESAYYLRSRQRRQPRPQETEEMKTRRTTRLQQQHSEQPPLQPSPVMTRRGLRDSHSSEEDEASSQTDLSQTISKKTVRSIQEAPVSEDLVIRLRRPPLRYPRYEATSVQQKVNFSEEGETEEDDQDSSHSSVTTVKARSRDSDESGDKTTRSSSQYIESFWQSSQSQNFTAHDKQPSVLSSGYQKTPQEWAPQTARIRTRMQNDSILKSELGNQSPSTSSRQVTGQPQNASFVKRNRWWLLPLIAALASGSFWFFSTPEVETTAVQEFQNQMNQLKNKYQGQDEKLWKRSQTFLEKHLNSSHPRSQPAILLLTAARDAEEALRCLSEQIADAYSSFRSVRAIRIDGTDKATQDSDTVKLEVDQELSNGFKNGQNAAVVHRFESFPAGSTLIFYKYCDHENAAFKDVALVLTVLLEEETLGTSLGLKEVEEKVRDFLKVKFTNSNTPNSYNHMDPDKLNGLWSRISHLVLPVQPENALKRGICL
Left-right determination factor 2 (Homo sapiens), sequence (O00292 whole entry, looked up): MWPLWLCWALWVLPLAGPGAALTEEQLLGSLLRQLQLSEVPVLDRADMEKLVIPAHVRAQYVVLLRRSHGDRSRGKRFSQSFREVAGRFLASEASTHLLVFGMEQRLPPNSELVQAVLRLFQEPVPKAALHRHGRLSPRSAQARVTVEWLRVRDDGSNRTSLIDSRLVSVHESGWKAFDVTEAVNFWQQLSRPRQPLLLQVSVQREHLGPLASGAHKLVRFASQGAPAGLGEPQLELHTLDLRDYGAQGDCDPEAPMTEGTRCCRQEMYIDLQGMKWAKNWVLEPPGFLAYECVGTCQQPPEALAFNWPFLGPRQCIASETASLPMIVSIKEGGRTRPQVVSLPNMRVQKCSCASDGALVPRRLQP

As for `COc1ccc(-c2nc(-c3ccccc3)c3c(c2C)CO[Si]3(C(C)C)C(C)C)cn1`, the composite z-score in [1] was 0.107; in assay [3], 0.372; in assay [4], -0.461; in assay [5] it was -0.309; in assay [6] it was -0.0405; in assay [7], 0.0278. In addition, the composite z-score is -0.294 in assay [8], 0.104 in [9] and 0.397 in assay [10]. Besides, the z-score in assay [2] was -1.05.

For `Cc1cc(C)c(C(O)C2C=CC3C(=O)N(c4ccccc4)C(=O)C3N2Nc2ccc(C(C)C)cc2)c(C)c1` (stereo not given), the composite z-score in [1] is -0.9; in assay [3], 0.229; in assay [4] it was 2.15; in [5], 1.37; in assay [6], 0.0792; in [7], 0.664. Further, the composite z-score in assay [8] amounted to 1.21; in assay [9], 1.27; in assay [10], 2.85. The molecule also came in with a z-score in assay [2] of 0.437.

As to `CCCC[C@@H]1C[C@H]1[C@@H](NC(=O)Cc1ccccc1)c1ccc(-c2ccccc2)cc1`, the composite z-score in assay [1] is 1.24; in assay [3], -0.319; in assay [4], 0.538; in [5], 0.588; in assay [6] it was -0.0276; in assay [7] it was 0.0098. In addition, the composite z-score in assay [8] is -0.0503; in assay [9], 0.487; in assay [10], 0.263. In addition, in assay [2], the z-score is -0.783.

For `COC(=O)[C@@]1(Cc2ccccc2)[C@H]2c3cc(C(=O)N(C)C)n(CCc4ccc(O)c(OC)c4)c3C[C@H]2CN1C(=O)c1ccccc1`, the composite z-score in assay [1] was 0.351; in assay [3] it was 0.38; in [4], 0.89; in assay [5] it was -0.136; in assay [6], 0.583; in assay [7], 1.49. Besides, the composite z-score in assay [8] came to 0.974; in assay [9], 0.279; in assay [10], 0.19. Besides, the z-score in assay [2] is -0.261.

With `O=C1C2C=CC(C(O)c3ccc(Br)cc3)N(Nc3ccccc3F)C2C(=O)N1c1ccccc1` (stereo not given), the composite z-score in assay [1] was 0.861; in assay [3], -0.134; in assay [4], 0.0034; in assay [5], 0.666; in [6] it was -0.0718; in [7] it was -0.0626. Further, the composite z-score was -0.571 in assay [8], -0.147 in [9] and 0.225 in assay [10]. For the same molecule, the z-score in assay [2] is -0.445.

With `Cc1cc(C)c(C(O)C2C=CC3C(=O)NC(=O)C3N2Nc2ccc(Cl)cc2Cl)c(C)c1` (stereo not given), the composite z-score in assay [1] is 1.4; in [3], 0.105; in [4] it was 2.18; in assay [5] it was 0.954; in [6] it was 0.0489; in assay [7], 0.171. The composite z-score in assay [8] amounted to 1.92; in [9], 1.78; in [10], 1. Besides, in assay [2], the z-score was -0.293.

`C=C(COC)C(=O)CC[C@@H](OC(=O)c1cccnc1)c1ccc(OCCO)cc1`: the composite z-score in assay [1] is 0.757; in assay [3] it was 0.659; in assay [4], -0.299; in assay [5], -0.804; in [6] it was -0.0944; in assay [7], -0.237. For the same molecule, the results for the composite z-score in assay [8], in assay [9] and in assay [10] were 0.678, 0.975 and 0.661, respectively. The same molecule came in with a z-score in assay [2] of -2.9.
